This is one part of a sample in which the strongest signals are shown more often than they occur.
How the values were obtained:
Assay in all cases: glycan array binding signal (z-score within array); higher = stronger binding
Conditions in all cases: glycan notation: IUPAC condensed, linker removed
[1] = target: Fuc(a1-2)Gal(b1-3)GlcNAc6S
Outline: (§1)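 Glycan array data came from 3228 arrays in the Consortium for Functional Glycomics database, and only arrays with an available protein sequence were kept. Glycan names were put into IUPAC-condensed notation, and columns mapping to the same glycan were averaged. The binding signal is a within-array Z-score, averaged across arrays of one protein sequence run at different concentrations or buffers and across linkers. A negative Z-score can be read as non-binding.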

[2] = target: Fuc(a1-2)Gal(b1-4)GlcNAc(b1-3)Gal(b1-4)GlcNAc(b1-2)Man(a1-3)[Fuc(a1-2)Gal(b1-4)GlcNAc(b1-3)Gal(b1-4)GlcNAc(b1-2)Man(a1-6)]Man(b1-4)GlcNAc(b1-4)GlcNAc
Outline: as §1

[3] = target: Fuc(a1-2)Gal(b1-4)[Fuc(a1-3)]GlcNAc(b1-2)[Fuc(a1-2)Gal(b1-4)[Fuc(a1-3)]GlcNAc(b1-4)]Man(a1-3)[Fuc(a1-2)Gal(b1-4)[Fuc(a1-3)]GlcNAc(b1-2)Man(a1-6)]Man(b1-4)GlcNAc(b1-4)GlcNAc
Outline: as §1

[4] = target: Fuc(a1-2)[Gal(a1-3)]Gal(b1-3)GlcNAc
Outline: as §1

[5] = target: Fuc(a1-2)[Gal(a1-3)]Gal(b1-4)GlcNAc(b1-2)Man
Outline: as §1

[6] = target: Fuc(a1-2)[Gal(a1-3)]Gal(b1-4)GlcNAc(b1-6)GalNAc
Outline: as §1

[7] = target: Fuc(a1-2)[GalNAc(a1-3)]Gal(b1-4)GlcNAc(b1-2)Man(a1-3)[Fuc(a1-2)[GalNAc(a1-3)]Gal(b1-4)GlcNAc(b1-2)Man(a1-6)]Man(b1-4)GlcNAc(b1-4)GlcNAc
Outline: as §1

[8] = target: Fuc(a1-2)[GalNAc(a1-3)]Gal(b1-4)GlcNAc(b1-6)GalNAc
Outline: as §1

Gal(a1-3)Gal(b1-3)GlcNAc = target: Gal(a1-3)Gal(b1-3)GlcNAc
Outline: as §1

[9] = target: Gal(a1-3)Gal(b1-3)GlcNAc(b1-2)Man(a1-3)[Gal(a1-3)Gal(b1-3)GlcNAc(b1-2)Man(a1-6)]Man(b1-4)GlcNAc(b1-4)GlcNAc
Outline: as §1

[10] = target: Gal(a1-4)Gal(b1-4)GlcNAc(b1-3)Gal(b1-4)Glc
Outline: as §1

Gal(b1-3)Gal(b1-4)GlcNAc = target: Gal(b1-3)Gal(b1-4)GlcNAc
Outline: as §1

[11] = target: Gal(b1-3)GlcNAc(a1-6)Gal(b1-4)GlcNAc
Outline: as §1

Gal(b1-3)GlcNAc6S = target: Gal(b1-3)GlcNAc6S
Outline: as §1

[12] = target: Gal(b1-3)[Neu5Ac(a2-6)]GlcNAc(b1-4)Gal(b1-4)Glc
Outline: as §1

[13] = target: Gal(b1-4)GlcNAc(b1-2)[Gal(b1-4)GlcNAc(b1-6)]Man(a1-6)[Gal(b1-4)GlcNAc(b1-2)Man(a1-3)]Man(b1-4)GlcNAc(b1-4)GlcNAc
Outline: as §1

Gal(b1-4)GlcNAc6P = target: Gal(b1-4)GlcNAc6P
Outline: as §1

[14] = target: Gal3S(b1-3)[Fuc(a1-4)]GlcNAc
Outline: as §1

Gal6S(b1-4)Glc = target: Gal6S(b1-4)Glc
Outline: as §1

[15] = target: GalNAc(b1-3)Gal(a1-4)Gal(b1-4)GlcNAc(b1-3)Gal(b1-4)Glc
Outline: as §1

GalNAc(b1-3)GalNAc = target: GalNAc(b1-3)GalNAc
Outline: as §1

GalNAc(b1-3)GlcNAc = target: GalNAc(b1-3)GlcNAc
Outline: as §1

[16] = target: Man(a1-2)Man(a1-3)[Man(a1-2)Man(a1-6)]Man(a1-6)[Man(a1-2)Man(a1-2)Man(a1-3)]Man(b1-4)GlcNAc(b1-4)GlcNAc
Outline: as §1

[17] = target: Man(a1-3)[Man(a1-6)]Man(a1-6)[Man(a1-2)Man(a1-3)]Man(b1-4)GlcNAc(b1-4)GlcNAc
Outline: as §1

[18] = target: Man(a1-3)[Man(a1-6)]Man(a1-6)[Man(a1-3)]Man(b1-4)GlcNAc(b1-4)GlcNAc
Outline: as §1

[19] = target: Neu5Ac(a2-3)Gal(b1-3)GlcNAc(b1-3)GalNAc
Outline: as §1

[20] = target: Neu5Ac(a2-3)Gal(b1-4)GlcNAc(b1-2)Man(a1-3)[Neu5Ac(a2-3)Gal(b1-4)GlcNAc(b1-2)Man(a1-6)]Man(b1-4)GlcNAc(b1-4)GlcNAc
Outline: as §1

[21] = target: Neu5Ac(a2-3)Gal(b1-4)GlcNAc(b1-2)Man(a1-3)[Neu5Ac(a2-3)Gal(b1-4)GlcNAc(b1-2)Man(a1-6)]Man(b1-4)GlcNAc(b1-4)[Fuc(a1-6)]GlcNAc
Outline: as §1

[22] = target: Neu5Ac(a2-3)Gal(b1-4)GlcNAc(b1-3)Gal(b1-4)GlcNAc(b1-2)Man(a1-3)[Neu5Ac(a2-3)Gal(b1-4)GlcNAc(b1-3)Gal(b1-4)GlcNAc(b1-2)Man(a1-6)]Man(b1-4)GlcNAc(b1-4)GlcNAc
Outline: as §1

[23] = target: Neu5Ac(a2-3)Gal(b1-4)GlcNAc(b1-3)Gal(b1-4)GlcNAc(b1-3)GalNAc
Outline: as §1

[24] = target: Neu5Ac(a2-3)Gal(b1-4)GlcNAc(b1-3)[Neu5Ac(a2-3)Gal(b1-4)GlcNAc(b1-6)]GalNAc
Outline: as §1

[25] = target: Neu5Ac(a2-3)Gal(b1-4)[Fuc(a1-3)]GlcNAc(b1-3)Gal(b1-4)GlcNAc
Outline: as §1

[26] = target: Neu5Ac(a2-3)Gal(b1-4)[Fuc(a1-3)]GlcNAc(b1-3)GalNAc
Outline: as §1

[27] = target: Neu5Ac(a2-3)[GalNAc(b1-4)]Gal(b1-4)GlcNAc
Outline: as §1

[28] = target: Neu5Ac(a2-6)Gal(b1-4)GlcNAc(b1-2)Man(a1-3)Man(b1-4)GlcNAc(b1-4)GlcNAc
Outline: as §1

[29] = target: Neu5Ac(a2-6)Gal(b1-4)GlcNAc(b1-2)Man(a1-3)[Man(a1-6)]Man(b1-4)GlcNAc(b1-4)GlcNAc
Outline: as §1

[30] = target: Neu5Ac(a2-6)Gal(b1-4)GlcNAc(b1-2)Man(a1-3)[Neu5Ac(a2-3)Gal(b1-4)GlcNAc(b1-2)Man(a1-6)]Man(b1-4)GlcNAc(b1-4)GlcNAc
Outline: as §1

[31] = target: Neu5Ac(a2-6)Gal(b1-4)GlcNAc(b1-2)Man(a1-3)[Neu5Ac(a2-6)Gal(b1-4)GlcNAc(b1-2)Man(a1-6)]Man(b1-4)GlcNAc(b1-4)[Fuc(a1-6)]GlcNAc
Outline: as §1

[32] = target: Neu5Ac(a2-6)Gal(b1-4)GlcNAc(b1-2)Man(a1-6)Man(b1-4)GlcNAc(b1-4)GlcNAc
Outline: as §1

[33] = target: Neu5Ac(a2-6)Gal(b1-4)GlcNAc(b1-2)Man(a1-6)[Gal(b1-4)GlcNAc(b1-2)Man(a1-3)]Man(b1-4)GlcNAc(b1-4)GlcNAc
Outline: as §1

[34] = target: Neu5Ac(a2-6)Gal(b1-4)GlcNAc(b1-2)Man(a1-6)[GlcNAc(b1-2)Man(a1-3)]Man(b1-4)GlcNAc(b1-4)GlcNAc
Outline: as §1

[35] = target: Neu5Ac(a2-6)Gal(b1-4)GlcNAc(b1-2)Man(a1-6)[Man(a1-3)]Man(b1-4)GlcNAc(b1-4)GlcNAc
Outline: as §1

[36] = target: Neu5Ac(a2-6)Gal(b1-4)GlcNAc(b1-3)Gal(b1-4)GlcNAc(b1-3)[Neu5Ac(a2-6)Gal(b1-4)GlcNAc(b1-3)Gal(b1-4)GlcNAc(b1-6)]GalNAc
Outline: as §1

[37] = target: Neu5Ac(a2-6)Gal(b1-4)GlcNAc(b1-3)Gal(b1-4)[Fuc(a1-3)]GlcNAc(b1-3)Gal(b1-4)[Fuc(a1-3)]GlcNAc
Outline: as §1

[38] = target: Neu5Ac(a2-6)Gal(b1-4)GlcNAc(b1-3)[Neu5Ac(a2-6)Gal(b1-4)GlcNAc(b1-6)]GalNAc
Outline: as §1

[39] = target: Neu5Ac(a2-6)Gal(b1-4)GlcNAc(b1-6)GalNAc
Outline: as §1

[40] = target: Neu5Ac(a2-6)GlcNAc(b1-4)GlcNAc(b1-4)GlcNAc
Outline: as §1

[41] = target: Neu5Ac(a2-8)Neu5Ac(a2-3)[Gal(b1-3)GalNAc(b1-4)]Gal(b1-4)Glc
Outline: as §1

[42] = target: Neu5Gc(a2-3)Gal(b1-4)GlcNAc(b1-3)Gal(b1-4)GlcNAc(b1-2)Man(a1-3)[Neu5Gc(a2-3)Gal(b1-4)GlcNAc(b1-3)Gal(b1-4)GlcNAc(b1-2)Man(a1-6)]Man(b1-4)GlcNAc(b1-4)GlcNAc
Outline: as §1

B1: SialidaseA (Arthrobacter ureafaciens) (protein)
chain: MRSNSTSAPSLVRRAATGVLTCAVSIGLLAGLGLPAQAAPTPPNSPTLPPGSFSETNLAADRTAANFFYRIPALTYLGNDVVLAAWDGRPGSAADAPNPNSIVQRRSTDGGKTWGPVQVIAAGHVADASGPRYGYSDPSYIYDAEANKVFAFFVYSKDQGFGGSQFGNDDADRNVISSAVIESSDAGVTWSQPRLITSVTKPGTSKTNPAAGDVRSNFASSGEGIQLKYGPHKGRLIQQYAGDVRQADGSNKIQAYSVYSDDHGVTWHKGANVGDRMDENKTVELSDGRVLLNSRDNANRGYRKVAVSTDGGATYGPVSQDTELPDPANNGAIARMFPNAAQGSADAKKLIFTNANSKTGRENVSARVSCDDGETWPGVRTIRSGFSAYSTVTRLADGKFGVLYEGNYTDNMPFATFDDAWLNYVCAPLAVPAVNIAPSATQEVPVTVTNQEATTLSGATATVYTPSGWSATTVPVPDVAPGASVTVTVALTAPADASGPRSLNAAFTTADGRVSQFTFTATTPVAPQVGLTITGSAPARDVAANPYQAGDVLGYTLNVKSTANVAANSVPLTGTFDSGFLPPAAPNCRYNNLAAGASYNCTTAKHTITAADMERGYFVPEATFSITSTTTPSLTKTVQFTGAAVALRDGLISADISGARTDVGRDLATRPYAAGELVPYAFTVKNTSPFVEQVVPTAGNFSPFLPAGAGNCRYLSLPAGQSYECATPRHAVTAEEVEQGFFVPDTTWEVSAAGQSTRTYRINGGEVDLLVRDAALSATVVAEWKDADGDRFASAGDPVTFTYTVGNAGNVALTGLEAPDAGISLPFLAPGDTATATREHVLTAADVAGGSLAASAFEATARNGSKEVTATAEGQPLELKVQPAQPSKEPELTVQDLEDQTPPFDLGTAFKYRTGQKVSLAGLEYGQWYYVYLNKTGYRLGWMFPTTGDTVEFILPPEVRNGRDDVVVLDKDGRRVSFDRLQVTPKGEKI
glycan array binding signal (z-score) [1]: -0.849 | glycan array binding signal (z-score) [2]: 1.3 | glycan array binding signal (z-score) [3]: 0.318 | glycan array binding signal (z-score) [4]: -0.478 | glycan array binding signal (z-score) [5]: -0.252 | glycan array binding signal (z-score) [6]: -0.849 | glycan array binding signal (z-score) [7]: -0.021 | glycan array binding signal (z-score) [8]: -0.733 | glycan array binding signal (z-score) (Gal(a1-3)Gal(b1-3)GlcNAc): -0.563 | glycan array binding signal (z-score) [9]: 0.062 | glycan array binding signal (z-score) [10]: -0.51 | glycan array binding signal (z-score) (Gal(b1-3)Gal(b1-4)GlcNAc): -0.643 | glycan array binding signal (z-score) [11]: -0.544 | glycan array binding signal (z-score) (Gal(b1-3)GlcNAc6S): -0.625 | glycan array binding signal (z-score) [12]: 2.48 | glycan array binding signal (z-score) [13]: -0.46 | glycan array binding signal (z-score) (Gal(b1-4)GlcNAc6P): -0.685 | glycan array binding signal (z-score) [14]: -0.337 | glycan array binding signal (z-score) (Gal6S(b1-4)Glc): -0.719 | glycan array binding signal (z-score) [15]: -0.337 | glycan array binding signal (z-score) (GalNAc(b1-3)GalNAc): -0.689 | glycan array binding signal (z-score) (GalNAc(b1-3)GlcNAc): -0.637 | glycan array binding signal (z-score) [16]: -0.441 | glycan array binding signal (z-score) [17]: -0.172 | glycan array binding signal (z-score) [18]: -0.278 | glycan array binding signal (z-score) [19]: -0.321 | glycan array binding signal (z-score) [20]: -0.915 | glycan array binding signal (z-score) [21]: 3.28 | glycan array binding signal (z-score) [22]: 0.256 | glycan array binding signal (z-score) [23]: -0.013 | glycan array binding signal (z-score) [24]: 1.16 | glycan array binding signal (z-score) [25]: 2.56 | glycan array binding signal (z-score) [26]: 1.91 | glycan array binding signal (z-score) [27]: 0.486 | glycan array binding signal (z-score) [28]: 3.4 | glycan array binding signal (z-score) [29]: 3.4 | glycan array binding signal (z-score) [30]: 2.86 | glycan array binding signal (z-score) [31]: 3.44 | glycan array binding signal (z-score) [32]: 3.28 | glycan array binding signal (z-score) [33]: 3.95 | glycan array binding signal (z-score) [34]: 3.32 | glycan array binding signal (z-score) [35]: 3.29 | glycan array binding signal (z-score) [36]: 3.49 | glycan array binding signal (z-score) [37]: 3.65 | glycan array binding signal (z-score) [38]: 3.9 | glycan array binding signal (z-score) [39]: -0.534 | glycan array binding signal (z-score) [40]: -0.274 | glycan array binding signal (z-score) [41]: -0.131 | glycan array binding signal (z-score) [42]: 1.3
